# According to PubChem BioAssay (NCI):
# About 83,000 compounds went through this panel and 20% of them were active in at least one assay; those are over-represented in the sample as a whole.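 Testing used 96-well plates and a 48-hour single-concentration exposure. Example: -40 means 40% of the starting cells died.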 Unmarked numbers belong to inactive results. Calls of active or inactive are those of the source. Rule for the calls: active = growth percent below 10; inactive = the rest.
# Key:
# Assay in all cases: NCI-60 one-dose screen, 48 h (100 = growth as untreated, 0 = no growth, -100 = all killed)
# Details in all cases: 10 µM
# NCI-H23 lung = tested on: NCI-H23 lung
# NCI-H226 lung = tested on: NCI-H226 lung
# NCI-H322M lung = tested on: NCI-H322M lung
# HOP-62 NSCLC = tested on: HOP-62 NSCLC
# NCI-H460 lung = tested on: NCI-H460 lung
# HOP-92 NSCLC = tested on: HOP-92 NSCLC
# NCI-H522 lung = tested on: NCI-H522 lung
# A549/ATCC NSCLC = tested on: A549/ATCC NSCLC
# 786-0 renal = tested on: 786-0 renal
# COLO 205 colon = tested on: COLO 205 colon
Structure (SMILES),growth (NCI-H23 lung),growth (NCI-H226 lung),growth (NCI-H322M lung),growth (HOP-62 NSCLC),growth (NCI-H460 lung),growth (HOP-92 NSCLC),growth (NCI-H522 lung),growth (A549/ATCC NSCLC),growth (786-0 renal),growth (COLO 205 colon)
CCN(CCCNC(=O)Cc1cc(=O)oc2cc(N(C)C)ccc12)CCNc1ccnc2cc(Cl)ccc12,94.9%,93.1%,91%,85.6%,92.3%,59.5%,56.8%,93.4%,86.3%,68.1%
O=C(O)c1cc(C(F)(F)F)cc(C(F)(F)F)c1,101%,111%,102%,103%,107%,121%,102%,101%,93.7%,113%
CCCN(CCC)CCCNC(=O)c1cc2c(-c3ccc(OC)c(OC)c3)nn(C)c2s1,11.6%,37.5%,22%,34.5%,8.52% (active),-7.72% (active),-17% (active),9.14% (active),29.5%,90.1%
C#CCNCCN1C(=O)c2ccc3c4c(ccc(c24)C1=O)C(=O)N(CCNCC#C)C3=O,23.8%,20.9%,28.7%,48.4%,12.8%,91.2%,26.3%,29.2%,43.1%,-77.3% (active)
NC1CCC(Nc2nc(NCc3ccc(-c4ccco4)nc3)c3ncn(C4CCCC4)c3n2)CC1 (stereo not given),-18.1% (active),-18.6% (active),21.4%,-17.1% (active),4.97% (active),-16.3% (active),-70.6% (active),3.69% (active),8.51% (active),-62.7% (active)
CCOC(=O)Nc1ccc2c(c1)C(=O)N(CC)c1ccccc1O2,30.1%,14.5%,50%,24.8%,9.56% (active),33.7%,-39% (active),19.4%,31.1%,-29.8% (active)
COc1ccc(CSc2nc3cc(OC)c(OC)cc3c(=O)n2-c2ccc(OC)cc2OC)cc1,78.3%,78.4%,80.6%,101%,90.6%,75.5%,68.6%,80.8%,95.7%,101%
COc1cc(-c2cc(/C=C/C(C)=O)[nH]n2)cc(OC)c1OC,87.7%,81.7%,79.4%,84.2%,95.2%,74.9%,-66% (active),86.2%,84.5%,93.4%
Cc1c(C(=O)N[C@H](CO)Cc2ccccc2)[nH]c2ccc(Cl)cc2c1=O,101%,120%,108%,100%,106%,94.7%,83.8%,87.1%,96.4%,104%
CCOC(=O)Nc1ccc2c(c1)C(=O)N(CCOC)c1ccccc1O2,52%,77.1%,43%,43%,23%,45%,18.4%,44.8%,45.3%,13%
